Measurements from PubChem BioAssay AID2284369 (EPA ToxCast).
Inconclusive results are not listed. Active and inactive are the calls of the source. The calls were made as follows: active = hit-call score of the fitted dose curve at least 0.9, where 1 is the maximum; inconclusive = response in the unintended direction; inactive = score below 0.9.

System: frog Estrogen Receptor (ER1), gene 398734
Assay: ATG_frER1_EcoTox2: Attagene TRANS-FACTORIAL EcoTox-2 HepG2 Assay for frog Estrogen Receptor (ER1)
Method: ATG_EcoTox2 is a cell-based, multiplexed assay created by modifying the existing Attagene TRANS-FACTORIAL system to include a panel of nuclear receptors from some or all the following species: human (Homo sapiens), african clawed frog (Xenopus laevis), rainbow trout (Oncorhynchus mykiss), japanese medaka (Oryzias latipes), and zebrafish (Danio rerio). The ECOTOX2-FACTORIAL format uses HepG2, a human liver cell line, with measurements taken at 24 hours after chemical dosing in a 24-well plate. ATG_frER1_EcoTox2 is one of 29 assay components calculated in the ATG_EcoTox2 assay. It is designed to make measurements of mRNA induction, a form of inducible reporter, as detected with fluorescence intensity signals by Reverse transcription polymerase chain reaction (RT-PCR) and Capillary electrophoresis technology.The assay endpoint ATG_frER1_EcoTox2 was analyzed in the positive analysis fitting direction relative to DMSO as the negative control and baseline of activity. Using a type of inducible reporter, measures of mRNA for gain-of-signal activity can be used to understand the reporter gene at the transcription factor-level as they relate to the gene ER. Furthermore, this assay endpoint can be referred to as a primary readout, because this assay has produced multiple assay endpoints where this one serves a reporter gene function. To generalize the intended target to other relatable targets, this assay endpoint is annotated to the nuclear receptor intended target family, where the subfamily is steroidal.
Human liver HepG2 cells are transiently transfected with multiple reporter transcription units (MRTUs) in 6-well plates using FuGene 6 reagent (Roche; 3 ml FuGene/1 mg DNA). The MRTU constructs are regulated by a cis-regulating element (promoter). Each RTU expresses a GAL4-UAS that regulates the transcription of a nearby target reporter gene sequence. A major difference between the CIS and TRANS system is that in CIS activities of endogenous TFs are measured, whereas the TRANS assay evaluates changes in activities of exogenous, chimeric NR-Gal4 proteins. […] At the end of 24 hour incubation, total RNA was isolated using TriZol reagent (Invitrogen). The isolated RNA is then reverse-transcribed using oligo(dT) primer and Mo-MLV reverse transcriptase (Invitrogen) with DNAse I (Ambion) treatment for 30 min. The one-tenth of the produced cDNA was amplified by PCR using Taq DNA polymerase (Invitrogen) and two reporter sequence-specific primers. The PCR products were fluorescently labeled by primer extension with 6-arboxyfluorescein (6-FAM) 5'-labeled reporter sequence-specific primer (2 min at 95 C, 20 s at 68 C and 10 min at 72 C) and these products were digested with 5U of HpaI (New England Biolabs) for 2h at 37 C. The fragments were purified using Qiaquick PCR columns (Qiagen), analyzed on an ABI 3130xL genetic analyzer (Applied Biosystems) with peak positions identified by using a set of X-rhodamine (ROX)-labeled MapMarker1000 molecular weight standards (BioVentures). The raw capillary electrophoresis data was processed using Attagraph software (Attagene).

SMILES	AC50	outcome
C[C@]12C=CC(=O)C=C1CC[C@@H]1[C@@H]2C(=O)C[C@@]2(C)[C@H]1CC[C@]2(O)C(=O)CO	50 µM (active)	–
Cc1ccc(C)c(OCCCC(C)(C)C(=O)O)c1	–	inactive
C[C@@H]1C[C@H]2[C@@H]3CCC4=CC(=O)C=C[C@]4(C)[C@@]3(F)[C@@H](O)C[C@]2(C)[C@@]1(O)C(=O)COP(=O)(O)O	–	inactive
C=C(c1ccc(C(=O)O)cc1)c1cc2c(cc1C)C(C)(C)CCC2(C)C	–	inactive
CC(C)(Oc1ccc(CCNC(=O)c2ccc(Cl)cc2)cc1)C(=O)O	–	inactive
Cc1c(C)c2c(c(C)c1O)CCC(C)(COc1ccc(CC3SC(=O)NC3=O)cc1)O2 (stereo not given)	–	inactive
CC(C)OC(=O)C(C)(C)Oc1ccc(C(=O)c2ccc(Cl)cc2)cc1	–	inactive
Cc1cccc(Nc2cc(Cl)nc(SCC(=O)O)n2)c1C	–	inactive
CC(c1cc2ccccc2s1)N(O)C(N)=O (stereo not given)	–	inactive
CN(CCOc1ccc(CC2SC(=O)NC2=O)cc1)c1ccccn1 (stereo not given)	–	inactive
